# Bioassay records from PubChem.
# Sfp inh: qHTS Assay for Inhibitors of Bacillus subtilis Sfp phosphopantetheinyl transferase (PPTase); 4'-phosphopantetheinyl transferase ffp (Bacillus subtilis), Q9F4F7; AID 1490, 2009; Biochemical Sfp PPTase activity, qHTS; Potency, µM, for the others: largest response in the series, negative = inhibition, usual class: inhibitors; actives 3.5% (n = 310,000);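 note: the enzyme is Sfp with the accession as filed and its product quenches rhodamine fluorescence; 0% = enzyme reaction without inhibitor and -100% = no enzyme wells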
#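 Buffer: 50 mM Hepes-Na pH 7.6, 10 mM MgCl2, 0.01% Nonidet P-40, 0.01% BSA. Enzyme 15 nM, pre-exposed to compound 15 min; substrates then added and fluorescence change tracked over 30 min.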
# PLK1 PBD inh: qHTS for Inhibitors of PLK1-PDB (polo-like kinase 1 - polo-box domain): Primary Screen; Serine/threonine-protein kinase PLK1 (Homo sapiens), P53350; Plk1 PBD binding of FITC phosphopeptide, fluorescence polarization; Potency, µM, without a hit: max response, negative = inhibition, most hits filed as inhibitors; actives 2.8% (n = 360,000); AID 720504, 2013; note: series mostly up to about 57 µM; nearly all actives have a fitted effect of over 65% in size
# VDR inhibitor: Inhibitors of the vitamin D receptor (VDR): qHTS; Vitamin D3 receptor (Homo sapiens), P11473; VDR-SRC2-3 peptide fluorescence polarization, 2 h; Potency, µM, inactives show max response, negative = inhibition, hits mostly inhibitors; actives 0.93% (n = 400,000); AID 504847, 2011
# Target sequence (P11473 whole entry, looked up): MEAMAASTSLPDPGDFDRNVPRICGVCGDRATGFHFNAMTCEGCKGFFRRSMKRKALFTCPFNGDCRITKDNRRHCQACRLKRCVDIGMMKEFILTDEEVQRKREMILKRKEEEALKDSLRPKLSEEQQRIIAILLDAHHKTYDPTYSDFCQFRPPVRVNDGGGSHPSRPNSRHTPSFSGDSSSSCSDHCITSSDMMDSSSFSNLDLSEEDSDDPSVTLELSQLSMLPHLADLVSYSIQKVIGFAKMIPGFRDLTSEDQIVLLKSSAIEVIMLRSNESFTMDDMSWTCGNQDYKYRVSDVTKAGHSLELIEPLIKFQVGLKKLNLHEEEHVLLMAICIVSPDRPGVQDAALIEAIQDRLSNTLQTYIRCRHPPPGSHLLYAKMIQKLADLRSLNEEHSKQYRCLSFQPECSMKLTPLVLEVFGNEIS
#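 Reagent solutions, kept cold and dark, are dispensed first; compounds are then pinned in at 23 nl, plates briefly spun, and incubated 2 h at ambient temperature. Inhibition of VDR–SRC2-3 peptide binding is read by fluorescence polarization.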
# ALOX12 inh: Primary qHTS assay for inhibitors of human arachidonate 12S-lipoxygenase (ALOX12): Round 2; purified 12hLO, xylenol orange hydroperoxide absorbance; Potency, µM (series often up to 108 µM), without a hit: at the highest dose activity change, negative = inhibition, most hits filed as inhibitors; actives 1.1% (n = 580,000)
#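 Purified human 12hLO at 150 nM in 25 mM Hepes, 0.01% Triton X-100, pH 7.0, preincubated 15 min at room temperature with compound. Reaction started with 40 uM arachidonic acid, 30 min at room temperature. Hydroperoxide measured by Fe-xylenol orange, 573/405 nm absorbance ratio.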
# Starred values were filed as active, the others as inactive; ? = inconclusive; · = no result shown; ! = not active in a repeat; [ ] = dose if it differs, or a comment. Rows were chosen to be rich in hits. Some 4.2% of all compounds tested hit in one or more screens of this group. Calls come from the whole dose curve; as a rule, active = well fitted curve in the direction sought with a large enough effect; inconclusive = small, poorly fitted or top-dose-only effect, or another doubt; inactive = no such curve, though single readings can be large; an effect the other way counts as inactive or inconclusive. Unless noted, % is set by controls: 0 for no effect and ±100 for the full control effect; potency is the fitted concentration of half-maximal effect.
SMILES,Sfp inh,PLK1 PBD inh,VDR inhibitor,ALOX12 inh
Cc1ccccc1S(=O)(=O)Cc1ccc(C(=O)NCCN(CC(C)C)CC(C)C)o1,4%,-10%,-18%,8%
OCCN1CCN(c2ncnc3c2c(-c2ccccc2)cn3-c2ccc(Br)cc2)CC1,22µM*,0%,-10%,?
CC(C)n1cnc2c(=S)nc[nH]c21,8.9µM*,-5%,-28%,-28%
CCOc1ccccc1N(CC(=O)Nc1cc(OC)ccc1OC)S(C)(=O)=O,16%,-7%,11%,0%
Cc1ccc(-c2ccc(C3C4C=CCCC4(C)C(=O)N3Cc3ccccc3)c(F)c2)cc1 (stereo not given),?,·,-8%,·
CCCC(=O)Nc1cc(OC)c(OC)cc1C(=O)O,-1%,1%,-2%,0%
O=C(NCC1CC1)c1cccc(OC2CN(Cc3ccc(F)cc3Cl)C2)c1,·,·,·,33%
COc1ccc(NC(=O)C2C3CCC(O3)C2C(=O)O)c(C)c1 (stereo not given),1%,7%,4%,-7%
COCCCNC(=S)NNC(=S)Nc1cccc(Cl)c1,22µM*,-29%,?,0%
COc1cc(/C=C/C(=O)O)cc(S(=O)(=O)Nc2ccc3nc(C)sc3c2)c1OC,40µM*,-18%,0%,-13%
COc1ccc2sc(N(CCCN(C)C)C(=O)c3ccc(S(=O)(=O)N4CCc5ccccc5C4)cc3)nc2c1,·,-4%,14%,?
O=C(NCCc1ccccn1)C12CC3CC(CC(C3)C1)C2,·,·,·,36%
O=C(O)Cc1sc(Nc2cccc3ccccc23)nc1-c1ccc(Cl)cc1,-26%,27µM*,-2%,45µM*
O=C(CSc1nnc(CNC(=O)c2ccco2)o1)Nc1ccccc1F,40µM*,21µM*,-5%,-13%
COc1ccc2c(c1)-c1ccccc1S(=O)(=O)N(C)C2,·,-12%,-15%,-10%
COC(=O)CCC(=O)OC1(C)C(=O)C=C2C=C(c3ccsc3)OC=C2C1=O (stereo not given),11%,?,-19%,·
CCOC(=O)c1ccc(NC(=O)CCc2nc(-c3ccc(C)cc3)no2)cc1,?,-2%,-3%,-15%
O=C1c2ccccc2C(=O)N1OS(=O)(=O)c1ccccc1,10µM*,·,·,·
CCOC(=O)c1c(NC(=S)NC(=O)c2ccc(Cn3cc(Cl)cn3)o2)sc2c1CCC(C)C2 (stereo not given),2%,-11%,24%,45%
Cc1cccc(NC(=O)CCC(=O)OCC(=O)c2ccc(Oc3ccc([N+](=O)[O-])cc3)cc2)c1,-7%,11µM*,?,-12%
O=C(CCc1nnc2ccc(NCc3ccccc3)nn12)NC1CCCCC1,5%,24µM*,-13%,18%
CC1=C(C#N)C(=O)N(C2CCS(=O)(=O)C2)C(=O)/C1=C\c1ccco1 (stereo not given),45µM*,·,·,·
CCn1c(=O)[nH]c2ccccc21,5%,·,9%,33%
[O-]C(=C(C(=S)Nc1cccc2ccccc12)[n+]1ccccc1)c1ccc2c(c1)OCCO2,·,?,-3%,·
CCOCCn1c(SC)nc2c1c(=O)[nH]c(=O)n2C,18µM*,24µM*,-17%,?
SMILES,Sfp inh,PLK1 PBD inh,VDR inhibitor,ALOX12 inh
CCOC(=O)CSC1=C(C#N)C(=O)NC(c2ccc(OC)c(OC)c2)S1 (stereo not given),40µM*,12µM*,?,?
Cc1ccc2oc(=O)c(/C=C(\O)C(C)(C)C)nc2c1,56µM*,5%,19%,-11%
COc1ccc(-c2csc(Nc3ccc(Oc4ccccc4)cc3)n2)cc1,·,-2%,·,-10%
O=C(O)c1ccccc1N=Nc1ccc(O)cc1,·,30µM*,?,-7%
COc1ccc(S(=O)(=O)Nc2ccccc2)cc1,·,-3%,5%,0%
COC(CNC(=O)CCc1c(C)nc2c(-c3ccc(F)cc3)c(C)nn2c1C)OC,5%,30µM*,-17%,10%
Cc1ccc(-n2c3c(c(=O)[nH]c2=O)C(NS(=O)(=O)c2ccc(C)cc2)(C(F)(F)F)C(=O)N3)cc1 (stereo not given),15%,-4%,-24%,?
Cc1cc(C)c(N=C2CCCN2Cc2ccccc2)c(C#N)c1,9%,-6%,0%,0%
O/N=C/c1ccccc1Oc1ccc(Cl)cc1,-3%,8.4µM*,?,15%
Cc1cc2nc(CSc3nc4ccc(NC(=O)C(C)C)cc4s3)cc(=O)n2o1,·,·,·,6%
CCOc1ccc2cc(C3CC(c4ccco4)=NN3S(C)(=O)=O)c(=O)[nH]c2c1 (stereo not given),22µM*,?,?,-22%
Oc1cccc(/C=N/n2c(C3CCCCC3)n[nH]c2=S)c1,-7%,?,-2%,?
CC(NC(=O)/C(C#N)=C/c1ccc(Cl)c([N+](=O)[O-])c1)c1ccccc1 (stereo not given),25µM*,12µM*,?,?
CCn1nc(C)cc1C(=O)Sc1cccc(Cl)c1,-8%,19µM*,?,-3%
CNC(=O)[C@@H]1CN(C(=O)c2c(C)noc2C)C[C@H]1COC,·,·,·,30%
Cc1c(C(=O)N(Cc2nc3ccccc3c(=O)[nH]2)C(C)C)oc2ccc(Br)cc12,·,·,·,45µM*
CN(C)c1cccc(C(=O)NNc2c(Cl)cc(Cl)cc2Cl)c1,·,·,·,5µM*
NC(=O)N/N=C/c1cn(-c2ccccc2)nc1-c1cccs1,-3%,2%,2%,-4%
CCCCSCCCNC(=O)CS(=O)Cc1nc(-c2cccc(C)c2)oc1C (stereo not given),-12%,-2%,8%,?
CCCCNC(=O)C1CCN(S(=O)(=O)c2ccc3c(ccn3CC)c2)CC1,·,·,1%,-12%
CC(C)N1C(=O)/C(=C\c2nc3ccccc3c(=O)n2-c2ccccc2)c2ccccc21,-4%,-7%,71µM*,-6%
Clc1ccc(Cc2nn3c(Cn4nnc5ccccc54)nnc3s2)cc1,28µM*,27µM*,-22%,?
CCCCCC(=O)NC(Cc1ccc(OC)c([N+](=O)[O-])c1)C(=O)O (stereo not given),-2%,21µM*,?,-4%
CCNc1nc(NC#N)nc(SCC(=O)OCC)n1,20%,0%,1%,3%
CC(C)Cc1nc(N2CCN(C(=O)C(=O)NCCCO)CC2)c(C#N)c2c1CCCC2,·,·,·,20%
SMILES,Sfp inh,PLK1 PBD inh,VDR inhibitor,ALOX12 inh
O=C(c1ccccc1)n1nc(-c2ccc(Cl)cc2)nc1NCc1ccco1,·,·,-6%,-24%
O=C(NCc1ccc(Cl)cc1)c1ccc2nc[nH]c2c1,3%,30µM*,?,-5%
N#Cc1ccc(N2C(=O)[C@@H]3C(C(=O)c4cnccn4)=NN[C@@H]3C2=O)cc1,18µM*,-9%,24%,?
COCCNC(=O)c1cc(C2CC2)nc2onc(C3CCCNC3)c12 (stereo not given),·,·,·,10%[6.33 µM]
O=Cc1cccn1-c1ccc(Cl)cc1,·,·,·,-8%
COc1ccc2oc3c(ccc[n+]3C)c(=O)c2c1,·,-9%,·,13µM*
COC(=O)N1CCC2(CC1)CN(c1cccc(-c3ccccc3)c1)C2,79µM*,·,-13%,-7%[57.4 µM]
O=C(Nc1nnc(Cc2ccc(Cl)cc2)s1)C1CCCO1 (stereo not given),-27%,24µM*,-7%,-19%
